In PubChem BioAssay AID2732 (Emory University Molecular Libraries Screening Center, 2010):
The whole screen tested about 220,000 compounds, of which about 8,200 (3.7%) were called active. The entries come from a sample that favours actives as a whole. Unmarked numbers belong to inactive results.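 Rule for the calls: active = compounds that reduced the stress-induced luciferase reporter signal by more than about 70% of percent inhibition (limit read from the data); inactive = the rest.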

Test: blockers of ER-stress CHOP reporter expression – cell-based, unfolded protein response, luciferase reporter, primary screen (AID 2732);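 note: 0% = tunicamycin plus vehicle and 100% = wells without tunicamycin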
Conditions: CHO-K1 CHOP-promoter luciferase, tunicamycin-induced, 15-18 h; at 10 µM; hits give high values

SMILES | inhibition
NC(N)=N/N=C/c1ccc(Cl)c([N+](=O)[O-])c1 | -23.8%
CC1CC(=O)Nc2ccccc2N1S(=O)(=O)c1cccs1 (stereo not drawn) | 4.64%
O=C(Cn1cnc2cc([N+](=O)[O-])ccc2c1=O)NC(=O)NCc1ccccc1 | -6.05%
CCCCC(CCC(=O)Nc1ccc(C(=O)OCC)cc1)C(=O)O (stereo not drawn) | 14.7%
CCNC(=O)CCc1nc(-c2ccc(C(C)(C)C)cc2)no1 | 91% (active)
COc1ccccc1P(=O)(c1ccccc1)c1ccccc1NC(C)=O (stereo not drawn) | 10.1%
COc1cc2[nH]c(=S)n(Cc3ccc(F)cc3)c(=O)c2cc1OC | 90.9% (active)
CC(C)c1ccc(N2CCN(C(=O)c3ccccc3NC(=O)/C=C(\C(=O)O)c3ccccc3)CC2)cc1 | 110% (active)
COc1c(O)cc2oc(-c3ccc(O)c(O)c3)cc(=O)c2c1O | -13.9%
COCCN(CCOC)C(=S)Nc1ccccc1Cl | 15.1%
O=C(Nc1ccccc1)/C(=C/c1ccc([N+](=O)[O-])cc1)NC(=O)c1ccccc1 | 51.8%
COc1ccccc1CNC(=O)c1ccc(SC)cc1OC | 2.76%
COc1ccc(NC2=CC(=S)NC(C)(C)C2)cc1 | 0.78%
CCC(C)Cn1c(O)cc2nn(-c3nc4ccccc4s3)c(=O)c-2c1C (stereo not drawn) | 83.7% (active)
CC(C)=CCc1c(O)c(CC=C(C)C)c2occ(-c3ccc(O)cc3)c(=O)c2c1O | 104% (active)
COc1cccc(NC(=O)c2ccc(S(=O)(=O)N(C)C)cc2)c1 | -15.2%
O=C(CSc1nc2ccc([N+](=O)[O-])cc2[nH]1)c1ccc(Cl)cc1 | 78.4% (active)
Cc1cc(NCc2cccnc2)no1 | 3.98%
O=C(Nc1ccc(Cl)cc1)OCc1cc(-c2ccccc2)on1 | 89.7% (active)
Cc1cccc(Cn2c(N3CCN(c4ccccc4)CC3)nc3c2c(=O)n(C)c(=O)n3C)c1 | 40.4%
O=C(NCCCn1ccnc1)C(=O)NCC1OCCN1S(=O)(=O)c1cc(F)ccc1F (stereo not drawn) | 19.4%
O=C(Nc1ccccc1C(F)(F)F)c1cc(-c2ccc(O)cc2)on1 | 105% (active)
O=C(NCc1ccco1)C1CCCN1S(=O)(=O)c1ccccc1C(F)(F)F (stereo not drawn) | 14.3%
CCOC(=O)CN/C=C(\C#N)c1ccc(F)cc1 | -6.58%

SMILES | inhibition
Cc1ccc(-n2c(SCC(=O)Nc3ncc(Cl)cc3Cl)nc3ccccc32)cc1 | 49.5%
C/C(Cc1ccccc1)=N\NC(=O)CNC(=O)c1ccc2c(c1)OCCO2 | 14.9%
O=C1/C(=C/c2coc3ccc(O)cc3c2=O)SC(=S)N1c1ccccc1 | -12.8%
O=C(NC(=S)Nc1ccc2oc(=O)ccc2c1)c1ccc(-c2cccc(Cl)c2Cl)o1 | 80.2% (active)
CSc1nc(-c2ccccc2)nc(C(Cl)Cl)n1 | 102% (active)
COc1ccc2[nH]c(C(=O)Nc3ccccc3Cl)cc2c1 | 2.73%
Cc1cccc(NC(=O)Nc2cccc(Oc3c(F)c(F)c(F)c(F)c3F)c2)c1 | 97.1% (active)
NC(=O)c1c(NC(=O)CSc2nnc(-c3ccco3)n2N)sc2c1CCCC2 | 22.2%
Cc1ccccc1NC(=O)CN1C(=O)N/C(=C\c2cccn2-c2cccc(C(=O)O)c2)C1=O | 1.36%
NC(=O)[C@H]1CC2(CC(c3cccc(NC(=O)[C@H]4CCC(=O)N4)c3)=NO2)CN1C(=O)c1ccccc1C(=O)c1ccccc1 (stereo partly drawn) | -11.9%
Cn1ccc(NC(=O)Nc2ccc(Cl)cc2)n1 | -23.2%
CNC1(c2nnnn2-c2c(C)cccc2C)CCOC(C)(C)C1 (stereo not drawn) | 1.67%
CS(=O)(=O)c1ccc2nnn(OCC(=O)Nc3cccc(C#N)c3)c2c1 | 7.09%
CCCc1c(C(=O)Nc2ccc(F)cc2)cnn1-c1ccccc1 | 14.9%
CN(c1ccc(OCC(=O)NC2=NCCS2)cc1)S(=O)(=O)c1ccc(F)cc1 | -3.41%
COCCn1c(SCC(=O)c2[nH]c(C)c(C(C)=O)c2C)nc2ccccc2c1=O | -9.67%
CCOC(=O)CN(C(=O)COc1nc(-c2ccccc2)cc(C)c1C#N)c1ccc(F)cc1 | 5.71%
O=c1[nH]c(SCc2cccc(F)c2)nc2ccccc12 | 8.81%
S=C(NCc1cccnc1)Nc1ccc(Cl)cc1Cl | 2.87%
CCn1c(SCC(=O)N/N=C/c2ccccc2OCC(=O)O)nnc1-c1ccc(C(C)(C)C)cc1 | 4.75%
[O-][N+]12CCCCC1CCCC2CO (stereo not drawn) | -6.34%
Cc1nc2sc(C(=O)c3ccccc3)c(N)c2c2c1CCCC2 | 0.62%
CCOC(=O)N1CCN(C(=O)CSc2nc(C)nc3c2c(=O)n(C)c(=O)n3C)CC1 | 28.2%
Cc1ccc(-c2nn(-c3ccccc3)cc2C(=O)Nc2cccc(S(=O)(=O)N3CCOCC3)c2)cc1 | 40%
